Only some compounds are listed: those with a hit (about 7.1% of all), similar ones and a draw of the others.
PINK1 modulator: A Quantitative High throughput Screen to Identify Chemical Modulators of PINK1 Expression | PINK1 immunofluorescence, high-content cytometry, 24 h | Potency, µM (highest dose often 76.6 µM), most hits filed as activators | actives 0.2% (n = 410,000) | AID 624263, 2012; active = well fitted activation curve with a large enough effect; inconclusive = small, poorly fitted or top-dose-only effect; cell line not stated here; note: nearly all actives have a fitted effect of over 65% in size
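Stable cell line, 250 cells/well, 12 h attachment; compounds pinned at 5 concentrations, 24 h; CCCP control. Fixed with nuclear dye, primary antibodies 12 h at 10 degrees C, secondary plus cell stain; laser-scanning cytometer read.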
S2 tox: Viability Counterscreen for Primary qHTS for Inhibitors of ATXN expression | S2 cells (HEK-293 line with an ATXN2-luciferase reporter) viability, CellTiter-Fluor protease fluorescence, 24 h | Potency, µM (doses to about 56.7 µM), actives largely listed as cytotoxic | actives 0.49% (n = 400,000) | AID 651635, 2014; note: nearly all actives have a fitted effect of over 40% in size
ATXN2 expr inh: Primary qHTS for Inhibitors of ATXN expression. Potency, µM (series often up to 57 µM), usual class: inhibitors. HEK-293 ATXN2-luciferase reporter, luminescence, 24 h. actives 0.72% (n = 360,000); note: nearly all actives have a fitted effect of over 55% in size
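ATXN2-luciferase reporter cells (luciferase flanked by upstream and downstream ATXN2 gene portions) were treated 24 h at 37 °C with compounds at up to 57 uM. SteadyGlo luminescence gave expression; GF-AFC fluorescence gave viability.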
SW480 rerep: A quantitative high throughput screen for small molecules that induce DNA re-replication in SW480 colon adenocarcinoma cells | SW480 DNA re-replication, Hoechst DNA content imaging, 48 h | actives 1.8% (n = 340,000) | Potency, µM (doses to about 46.1 µM), most hits filed as activators; note: nearly all actives have a fitted effect of over 55% in size
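First, 250 cells per well were seeded. Next, compound or vehicle (23 nL) was pinned in, plates sat 48 hr at 37 C. Finally Hoechst was added for 40 min before fluorescence scanning.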
IL1B secr inh: qHTS for Inhibitors of Inflammasome Signaling: IL-1-beta AlphaLISA Primary Screen. THP-1 LPS/ATP IL-1B secretion, AlphaLISA, 16 h; hits give low values. actives 4.7% (n = 360,000). AID 743279, 2014. activity change, % at 57.5 µM; in the data active = activity change below about -50%; inconclusive = mostly about -30% to -49%
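THP-1 cells pretreated 1 hr with compounds (up to 57.5 uM final), then stimulated with LPS (250 ng/mL final) plus ATP (1.25 mM final); secreted IL-1B measured by AlphaLISA after 16 hr, decreased signal indicating inhibition.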
MCF10A rerep: A quantitative high throughput screen for small molecules that induce DNA re-replication in MCF 10a normal breast cells; MCF 10A DNA re-replication, Hoechst nuclear intensity, 48 h; Potency, µM (highest dose often 46.1 µM), hits mostly activators; actives 2.9% (n = 350,000); AID 624296, 2012; note: nearly all actives have a fitted effect of over 50% in size
Of the large screens only hits and unclear results are named; the others gave an inactive call. Unless noted, calls come from the whole dose curve; as a rule, active = well fitted curve in the direction sought with a large enough effect; inconclusive = small, poorly fitted or top-dose-only effect, or another doubt; inactive = no such curve, though single readings can be large; an effect the other way counts as inactive or inconclusive.

COc1cc2c(c(OC)c1OC)-c1ccc(SC)c(=O)cc1C(NC(=O)c1ccccc1)CC2 (centres undefined)	S2 tox inconclusive, SW480 rerep 0.015µM, IL1B secr inh inconclusive, MCF10A rerep inconclusive
COc1ccc(CNC(=O)Cn2nc(N3CCN(c4ccccc4)CC3)ccc2=O)c(OC)c1	none (no result: SW480 rerep, IL1B secr inh, MCF10A rerep)
Cc1cccc(N2CCN(C(=O)CN3C(=O)COc4ccc(S(=O)(=O)N5CCCCCC5)cc43)CC2)c1C	none (no result: SW480 rerep, IL1B secr inh, MCF10A rerep)
N#CCSc1nc2ccc(N3CCCCC3)cc2c(=O)n1Cc1ccccc1	SW480 rerep 21µM, MCF10A rerep 16µM
COc1cc(C(=O)Nc2ccc(Nc3ccccc3)cc2)cc(OC)c1OC	IL1B secr inh -56, MCF10A rerep 21µM
CCOC(=O)c1c(-c2cccs2)csc1NC(C)=O	none
O=C(O)COc1ccc(/C=N/NC(=O)c2ccc(-c3csc(Nc4ccc(Cl)cc4)n3)cc2)cc1	S2 tox inconclusive, MCF10A rerep 9.2µM
CC1CCC(C(C)C)C2=C1C(C#N)(C#N)C(C#N)(C#N)C(c1ccccc1)N2 (centres undefined)	IL1B secr inh -86.4, MCF10A rerep inconclusive
O=C(Nc1ccccc1)C1=C[C@H](C2CCCCC2)C[C@H](OCc2ccc(CO)cc2)O1	S2 tox inconclusive, IL1B secr inh -51, MCF10A rerep inconclusive
CCOc1ccc(Cc2cc([C@@H]3O[C@H](CO)[C@@H](O)[C@H](O)[C@@H]3O)ccc2Cl)cc1	none (no result: PINK1 modulator, S2 tox, SW480 rerep, IL1B secr inh, MCF10A rerep)
C=CCN(CC=C)C(=S)NC(=O)c1ccc([N+](=O)[O-])cc1	SW480 rerep 3.66µM, MCF10A rerep inconclusive
Cc1ccc(S(=O)(=O)c2nc(S(=O)(=O)c3ccccc3)sc2NCCCOC(C)C)cc1	none (no result: SW480 rerep, IL1B secr inh, MCF10A rerep)
Cc1noc(C)c1COc1ccc(C(=O)NNC(=O)c2ccccc2)cc1	SW480 rerep 13µM, MCF10A rerep 21µM
Cc1cc(SCC(=O)c2ccc(O)c(O)c2)n2nc(C)c(-c3ccccc3)c2n1	S2 tox inconclusive, ATXN2 expr inh inconclusive, SW480 rerep 7.3µM, MCF10A rerep inconclusive
Cc1ccc(C(=O)c2cc([N+](=O)[O-])ccc2N2CCCCC2)c(C)c1	S2 tox inconclusive, SW480 rerep 1.3µM, MCF10A rerep inconclusive
Cc1ccccc1NC1=C/C(=N\S(=O)(=O)c2ccc(C(=O)O)cc2)c2ccccc2C1=O	S2 tox 10µM, ATXN2 expr inh 8.9µM, SW480 rerep inconclusive, IL1B secr inh -90, MCF10A rerep 2.1µM
COc1cc2ccccc2cc1C(=O)N1CCN(C(C)=O)CC1	SW480 rerep inconclusive
CCOC(=O)c1cc2c(=O)n3ccccc3nc2n(CCCOC)c1=NC(=O)c1c(-c2ccccc2Cl)noc1C	PINK1 modulator inconclusive (no result: SW480 rerep, IL1B secr inh, MCF10A rerep)
CCOC(=O)c1c(SCCN2CCCCC2)n(-c2ccccc2)c(=S)n(-c2ccccc2)c1=O	S2 tox inconclusive, ATXN2 expr inh 20µM, SW480 rerep 11.6µM, MCF10A rerep 9.2µM
CCc1ccc(OC)c(S(=O)(=O)Nc2ccc(Cc3ccncc3)cc2)c1	SW480 rerep inconclusive, IL1B secr inh -76, MCF10A rerep inconclusive
CCn1ccc2cc(S(=O)(=O)N3CCCN(C(=O)Nc4ccc(C)c(F)c4)CC3)ccc21	none (no result: SW480 rerep, IL1B secr inh, MCF10A rerep)
CC(=O)Nc1cc(-c2cccc(C(=O)NCCN(C)C)c2)cn2c(-c3ccccc3)cnc12	ATXN2 expr inh inconclusive, IL1B secr inh -53.4 (no result: SW480 rerep, MCF10A rerep)
COc1ccc(NC(=O)/C(C#N)=C\c2cc(C)n(-c3ccc4c(c3)OCO4)c2C)cc1	ATXN2 expr inh inconclusive, SW480 rerep 10µM, MCF10A rerep 5.2µM
Cc1ccccc1-c1noc(-c2ccc(NCc3ccco3)c([N+](=O)[O-])c2)n1	none (no result: SW480 rerep, IL1B secr inh, MCF10A rerep)
O=C(CCCOc1ccccc1)Nc1nc2ccccc2[nH]1	none
Cc1ccc(C2=NOC(=O)/C2=C\c2ccccc2)cc1	none (no result: ATXN2 expr inh)
COc1cc(CNCCc2ccccc2F)ccc1OCc1ccc(Cl)nc1	none
COCCCNC(=S)N1CCN(c2nc(-c3ccccc3)cs2)CC1	ATXN2 expr inh inconclusive, MCF10A rerep 14.6µM
Cc1ccc(C(=O)Cc2ccccc2)cc1	none
